# AmpC detergent: blocks E. coli AmpC beta-lactamase in detergent assay | P00811 | AmpC hydrolysis of nitrocefin, absorbance 480 nm, 0.01% Triton | Potency, µM (titrated, usually from 114 µM), for the others: top-dose activity change, negative = inhibition, actives largely listed as inhibitors | 0.041% of 370,000 active | AID 485294;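 also: 0% = no-compound wells and -100% = no-enzyme wells; nearly all actives have a fitted effect of over 25% in size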
# Target sequence (P00811 whole entry, looked up): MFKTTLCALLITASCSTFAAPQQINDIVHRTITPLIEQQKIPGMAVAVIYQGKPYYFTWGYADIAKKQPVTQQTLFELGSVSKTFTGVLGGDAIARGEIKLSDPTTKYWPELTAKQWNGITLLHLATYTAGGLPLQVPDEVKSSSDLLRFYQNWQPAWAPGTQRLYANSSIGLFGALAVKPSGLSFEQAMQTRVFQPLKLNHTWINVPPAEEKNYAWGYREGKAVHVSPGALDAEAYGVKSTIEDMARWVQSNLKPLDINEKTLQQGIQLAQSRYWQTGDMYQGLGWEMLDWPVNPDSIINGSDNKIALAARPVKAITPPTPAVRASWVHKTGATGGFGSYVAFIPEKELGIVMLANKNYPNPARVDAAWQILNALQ
#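 AmpC (5.3 nM in the dispensed reagent) in 20 mM phosphate pH 7.0 with 0.01% (detergent screen) or 0.0001% Triton X-100 was preincubated with compounds for 15 min at room temperature. Nitrocefin was then added from an 800 uM solution, and hydrolysis was followed at 480 nm.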
# Giardia FBPA inh: blocks Giardia fructose-bisphosphate aldolase activity; A8B2U2; purified Giardia FBPA; Potency, µM (top dose mostly 59.6 µM), for the others: top-dose activity, negative = inhibition, usual class: inhibitors; 0.71% of 290,000 active; AID 2451; also: nearly all actives have a fitted effect of over 55% in size
# Target sequence (A8B2U2 whole entry, looked up): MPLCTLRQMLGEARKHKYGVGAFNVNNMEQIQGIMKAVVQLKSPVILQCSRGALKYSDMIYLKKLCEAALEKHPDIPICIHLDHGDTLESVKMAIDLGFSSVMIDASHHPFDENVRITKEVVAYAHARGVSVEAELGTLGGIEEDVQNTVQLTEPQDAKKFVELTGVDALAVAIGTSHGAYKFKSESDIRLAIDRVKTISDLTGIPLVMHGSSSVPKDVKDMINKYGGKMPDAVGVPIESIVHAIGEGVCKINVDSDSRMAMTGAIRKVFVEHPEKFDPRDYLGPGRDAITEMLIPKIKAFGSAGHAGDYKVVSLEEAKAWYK
#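 40 nM FBPA preincubated 10 min at RT with compound (up to 57.5 uM final), then substrate plus GAPDH/TPI/NAD/arsenate coupling and diaphorase/resazurin added. Fluorescence read after 20 min at RT, 525/598 nm.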
# AmpC no deterg: blocks E. coli AmpC beta-lactamase in detergent-free assay; AID 485341; 0.52% of 330,000 active; Potency, µM (highest dose often 57.1 µM), for the others: top-dose activity change, negative = inhibition, most hits filed as inhibitors; AmpC nitrocefin hydrolysis, absorbance 480 nm, 0.0001% Triton;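 also: plate controls were no compound for no effect and no enzyme for full effect; nearly all actives have a fitted effect of over 20% in size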
#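 AmpC (5.3 nM in the dispensed reagent) in 20 mM phosphate pH 7.0 with 0.01% (detergent screen) or 0.0001% Triton X-100 was preincubated with compounds for 15 min at room temperature. Nitrocefin was then added from an 800 uM solution, and hydrolysis was followed at 480 nm.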
# Sm TGR inh: blocks Schistosoma mansoni thioredoxin glutathione reductase | purified TGR, DTNB reduction, TNB absorbance 405 nm | 3% of 360,000 active | Q962Y6 | Potency, µM (top dose mostly 114 µM), inactives show top-dose activity change, negative = inhibition, hits mostly inhibitors; also: nearly all actives have a fitted effect of over 60% in size
#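 Kinetic colorimetric format: TGR-catalysed, NADPH-driven DTNB reduction monitored via TNB absorbance. Enzyme dispensed at 20 nM; compound exposure 15 min at room temperature before reaction start.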
# RE007 growth inh: less growth of the S. pombe RE007 Vpr strain; 0.21% of 360,000 active; Potency, µM (top dose mostly 92.2 µM), inactives show top-dose activity change, negative = less growth, hits mostly inhibitors; S. pombe RE007 Vpr strain, BacTiter-Glo ATP luminescence, 24 h; active = well fitted falling curve with a large enough effect; inconclusive = small, poorly fitted or top-dose-only effect; inactive = no such curve, though single readings can be large or run the other way; also: nearly all actives have a fitted effect of over 50% in size
#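 Fission yeast strain RE007, carrying one chromosomally integrated HIV-1 vpr copy, was seeded at OD 0.01 in PMG+AL medium with 23 nL pinned compound. After 24 h at 30 °C and 99% humidity, viability was read by BacTiter-Glo luminescence.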
# Numbers without * were called inactive; ? = inconclusive; nt = no result given; [ ] = another dose, or the depositor's remark. In the library only some 3.4% were active in any assay of this set; here they are far more common. Unless noted, calls follow the shape of the dose curve; as a rule, active = well fitted curve in the direction sought with a large enough effect; inconclusive = small, poorly fitted or top-dose-only effect, or another doubt; inactive = no such curve, though single readings can be large; an effect the other way counts as inactive or inconclusive. Unless noted, % is scaled to controls: 0 for no effect and ±100 for the full control effect; potency is read from the fitted curve at half-maximal effect.
SMILES,AmpC detergent,Giardia FBPA inh,AmpC no deterg,Sm TGR inh,RE007 growth inh
COc1ccc(O)c(/C=N/NC(=O)CSc2nnc(C)n2-c2ccccc2)c1,-1.6%,9.7%,3.0%,6.9%,-1.5%
Cc1ccccc1OCc1nc(-c2cccnc2)no1,-2.9%,-6.5%,-17.6%,39.8µM*,3.9%
O=C(CCCCCN1C(=O)c2cccc([N+](=O)[O-])c2C1=O)NCCc1ccccc1,nt,nt,nt,nt,-12.4%
O=C(N/N=C/c1cccc(C(F)(F)F)c1)c1cc2c(s1)-c1ccccc1CC2,-3.8%,-0.8%,0.159µM*,2.3%,-10.9%
O=C(C1CC(=O)N(C2CCCC2)C1)N1CCN(c2cccc(Cl)c2)CC1 (centres undefined),0.5%,nt,145.8%,-0.2%,13.3%
COc1ccccc1C1CC(=O)Oc2cc3c(cc21)OCO3 (centres undefined),nt,39.7µM*,nt,nt,nt
COc1ccc(/C=C2/C(=O)NC(=S)N(C3CC3)C2=O)cc1CN1C(=O)c2ccccc2C1=O,-5.5%,?,-35.2%,11.2µM*,-3.0%
O=C(Nc1ccc2oc(=O)ccc2c1)c1ccc(-c2cccc(Cl)c2)o1,?,6.6%,-21.0%,22.4µM*,8.9%
Cc1cc2c(c(=O)n1Cc1cccnc1)C(c1cccs1)C(C#N)=C(N)O2 (centres undefined),2.1%,-21.8%,-7.6%,10µM*,-6.6%
FC(F)(F)c1cccc(NC(=S)NC2CCCC2)c1,3.8%,-4.2%,-32.1%,-18.9%,-1.0%
COc1cccc(Nc2sc(C(=O)c3ccc(F)cc3)c(N)c2C(=O)NCc2ccc(Cl)cc2)c1,14.2%,nt,nt,-27.6%,nt
O=C(NCCN1CCOCC1)c1ccc2c(c1)N(Cc1ccc(F)cc1)C(=O)CS2,?,3.0%,44.7µM*,-24.6%,-4.0%
CC(Sc1nnc(-c2ccco2)o1)C(=O)NCCC1=CCCCC1 (centres undefined),-8.5%,1.5%,-10.6%[11.4 µM],44.7µM*,3.8%
COc1ccc(C2C=C(c3ccc(Br)s3)Nc3ncnn32)cc1OC (centres undefined),-2.1%,-11.9%,19.0%,50.1µM*,nt
CCOC(=O)C1C(=O)C=C(c2cccc(NS(C)(=O)=O)c2)CC1c1ccco1 (centres undefined),8.1%,-4.3%,-13.4%,31.6µM*,1.1%
N#C/C(=C/c1ccc(Br)o1)C(N)=O,-5.8%,-0.9%,-35.4%,-22.7%,-1.3%
Cn1c(SCC(=O)NNC(=O)c2ccc(Cl)cc2)nnc1-c1cccnc1,-12.4%,2.3%,-0.7%,12.6%,3.5%
COCCNc1oc(/C=C/c2ccccc2OC)nc1S(=O)(=O)c1ccccc1,-6.5%,-2.7%,29.9%,12.6µM*,7.0%
Nc1nonc1-c1nc2ccccc2n1CC(=O)N/N=C/c1ccc(-c2ccccc2C(=O)O)o1,3.7%,-22.0%,-39.0%,39.8µM*,19.7%
CCn1c(SCC(=O)c2cccs2)nnc1-c1ccco1,-4.4%,-11.0%,-14.1%,44.7µM*,5.0%
Cc1cccc(NC(=O)c2onc3c2CCCC3)n1,1.8%,-2.9%,1.8%,4.1%,22.4µM*
Cn1c(O)c(C(c2ccncc2)c2c(O)n(C)c(=S)n(C)c2=O)c(=O)n(C)c1=S,-7.4%,5.3%,-19.4%,15.8µM*,4.6%
Cc1c(C(=O)c2ccc(F)cc2F)c2ccccn2c1CCC#N,-1.8%,?,-20.5%,35.5µM*,-6.1%
Cc1cc(C)cc(OC(=O)CN2C(=O)c3ccccc3C2=O)c1,-11.3%,6.0%,-12.6%,15.2%,-18.2%
CCn1c(Cl)c(C=O)s/c1=N\S(=O)(=O)c1ccccc1,-2.0%,-8.1%,-47.1%,0.316µM*,-23.3%
SMILES,AmpC detergent,Giardia FBPA inh,AmpC no deterg,Sm TGR inh,RE007 growth inh
CC(=O)[C@@H]1[C@@H]2C(=O)N(Cc3ccccc3)C(=O)[C@@H]2C2c3ccccc3C=CN21 (some centres undefined),-0.7%,?,-15.7%,44.7µM*,13.6%
N#Cc1c(-c2ccco2)cc(-c2ccc(F)cc2)nc1N,-4.4%,-27.0%,-38.1%,6.31µM*,-29.1%
CCN(CC)CCNC(=O)C1(O)c2cc(Br)ccc2NC(=O)N1c1cccc(OC)c1 (centres undefined),-0.9%,9.0%,-27.9%,-17.9%,4.4%
Nc1cc(=O)nc2cn[nH]n12,nt,nt,nt,nt,6.2%
CC(C)C[C@H](N)c1nnc(S(=O)(=O)Cc2cccc(F)c2)o1,3.55µM*,-0.1%,4.47µM*,?,-2.6%
Cc1ccc(NC(=O)c2cccc(NC(=O)/C=C/c3ccco3)c2)cc1C,?,-3.3%,-55.5%,44.7µM*,?
CCSC1(SCC)N=C(N)C2(C#N)C(c3ccc(OC)c(OC)c3OC)C12C#N (centres undefined),-8.1%,-21.8%,-0.5%,14.1µM*,5.62µM*
Cc1occc1-c1nnc(SCCCC(=O)c2ccc(F)cc2)n1C,-8.7%,-1.6%,14.5%,-2.3%,-20.0%
Cc1cc(C(=O)N2CCN(C(c3ccccc3)c3ccccc3)CC2)no1,-0.9%,1.2%,83.5%,-19.8%,3.8%
CCS(=O)(=O)c1ncc(Cl)c(C(=O)Nc2c(C(=O)Nc3cccc(C)c3)oc3ccccc23)n1,10.9%,nt,nt,3.0%,nt
Cn1c(SCC(=O)NNC(=O)Nc2ccc(Cl)cc2)nnc1-c1ccccc1,0.2%,0.7%,-3.2%,-1.6%,-1.0%
CCCn1c(N2CCN(C(=O)/C=C/C(=O)O)CC2)nc2ccccc21,-14.3%,1.1%,-9.0%,-6.0%,26.0%
Cc1cc(NC(c2cccnc2)c2c(C)[nH]c3ccccc23)no1 (centres undefined),?,-6.5%,-29.7%,2.82µM*,-1.2%
S=C(Nc1ccccc1)Nc1ccc(Cl)cc1Cl,0.8%,?,-9.4%,25.1µM*,4.3%
Oc1ccc2ccccc2c1CNc1ccccc1,nt,nt,nt,nt,-15.7%
N#CC(C#N)=NNc1ccc([N+](=O)[O-])cc1,3.5%,1.4%,-15.6%,25.1µM*,6.0%
Cc1c(C(=O)NCc2ccc(Cl)cc2)sc2nc3n(c(=O)c12)CCCC3,28.0%,nt,nt,?,nt
Cc1ccc(NC(=O)N/C=C/c2ccco2)cc1C,3.4%,-5.7%,-46.1%,?,-9.4%
COC(=O)C(N)Cc1ccc(O)cc1 (centres undefined),3.0%,-6.9%,4.6%,10.0%,15.1%
COC(=O)CSc1nc(-c2ccccc2)cc(-c2ccco2)c1C#N,-1.2%,-27.4%,-47.7%,31.6µM*,-4.0%
Cc1c(NC(=O)Nc2ccc(Cl)c(Cl)c2)sc(=S)n1C,nt,nt,nt,nt,-0.7%
COc1ccc(NC(C)=O)cc1S(=O)(=O)N1CCn2cccc2C1C (centres undefined),-1.8%,nt,27.1%,25.1µM*,-9.2%
COc1ccc(CCNC(=O)c2c[nH]c3ccc(F)cc3c2=O)cc1OC,-3.1%,12.0%,63.9%,-7.9%,-9.8%
Cn1c(C(=O)OC(C(=O)NC2CCCC2)c2cccnc2)cc2sccc21 (centres undefined),?,4.6%,9.6%,-14.5%,-18.4%
O=C1CC(SC2=NCCS2)C(=O)N1c1ccc(Br)cc1 (centres undefined),-9.8%,4.2%,-53.9%,56.2µM*,0.0%

# From PubChem BioAssay
